Hits are enriched below; roughly 19% of the tested compounds scored in any of these assays.
DT40 TDP1 no CPT = qHTS for Inhibitors of human tyrosyl-DNA phosphodiesterase 1 (TDP1): qHTS in cells in absence of CPT; DT40 Tdp1-/- hTDP1 cells, no CPT, ATP luminescence, 48 h; AID 686978, 2013; Potency, µM (series often up to 46.2 µM), for the others: at the top dose activity change, negative = growth inhibition, usual class: inhibitors; 420,000 compounds, 15% hits; also: potency is read from the fitted curve at half-maximal effect; nearly all actives have a fitted effect of over 55% in size
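Compound effects on proliferation are scored in DT40 Tdp1-/-;hTDP1 cells in the absence of CPT. ATP levels (CellTiter-Glo luminescence) are recorded after a ≥48 hr, 37 °C incubation.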
TDP1 cell CPT = qHTS for Inhibitors of human tyrosyl-DNA phosphodiesterase 1 (TDP1): qHTS in cells in presence of CPT | AID 686979, 2013 | chicken DT40 Tdp1-/-;hTDP1 cells + 20 nM CPT, ATP luminescence, 48 h | Potency, µM (top dose mostly 46.2 µM), inactives show at the top dose activity change, negative = growth inhibition, most hits filed as inhibitors | 420,000 compounds, 12% hits; also: potency is read from the fitted curve at half-maximal effect; nearly all actives have a fitted effect of over 55% in size
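Chicken DT40 Tdp1-/- cells stably complemented with human TDP1 were seeded at 400 cells/well in medium containing 20 nM camptothecin, exposed to pin-transferred compounds, and grown at 37 °C for at least 48 hr. Viability was read as ATP luminescence.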
HT1080 IDH1KD tx = qHTS for induction of synthetic lethality in tumor cells producing 2HG: qHTS for the HT-1080-IDH1KD cell line. HT-1080 IDH1 knockdown viability, ATP luminescence, 48 h. Potency, µM (doses to about 46.1 µM), for inactives: top-dose activity, negative = toxicity, hits mostly cytotoxic. 360,000 compounds, 2% hits. AID 686971, 2013;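 also: potency is read from the fitted curve at half-maximal effect; 0% = DMSO wells and -100% = cell-free medium wells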
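IDH1KD HT-1080 cells, 750/well, RPMI + 5% FBS; compound pinned after 2 h settling; 48 h, 37 °C; CellTiter-Glo luminescence; % activity normalised to DMSO and no-cell wells; curves fitted, classed by r2 and efficacy.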
HT1080-NT tox = qHTS for induction of synthetic lethality in tumor cells producing 2HG: qHTS for the HT-1080-NT fibrosarcoma cell line; Potency, µM (highest dose often 46.1 µM), for inactives: top-dose activity, negative = less viability, usual class: cytotoxic; HT-1080-NT fibrosarcoma viability, CellTiter-Glo ATP luminescence, 48 h; 360,000 compounds, 1.6% hits; AID 686970, 2013;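 also: NT is the 2HG producing partner of a matched IDH1 knockdown line; potency is read from the fitted curve at half-maximal effect; 0% = DMSO-treated cells and -100% = media-only wells without cells; nearly all actives have a fitted effect of over 55% in size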
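Toxicity toward the 2HG-producing NT line was scored as %Activity, normalised to DMSO and no-cell wells, from CellTiter-Glo luminescence after 48 hours' treatment.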
IL1B secr inh = qHTS for Inhibitors of Inflammasome Signaling: IL-1-beta AlphaLISA Primary Screen; THP-1 LPS/ATP IL-1B secretion, AlphaLISA, 16 h; stronger effect = lower value; activity change, % at 57.5 µM; 360,000 compounds, 4.7% hits; in the data active = activity change below about -50%; inconclusive = mostly about -30% to -49%
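THP-1 cells pretreated 1 hr with compounds (up to 57.5 uM final), then stimulated with LPS (250 ng/mL final) plus ATP (1.25 mM final); secreted IL-1B measured by AlphaLISA after 16 hr, decreased signal indicating inhibition.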
Numbers without * were called inactive; u = inconclusive; x = not tested or not shown; [ ] = another dose, or the depositor's remark. Unless noted, calls follow the shape of the dose curve; as a rule, active = well fitted curve in the direction sought with a large enough effect; inconclusive = small, poorly fitted or top-dose-only effect, or another doubt; inactive = no such curve, though single readings can be large; an effect the other way counts as inactive or inconclusive. Unless noted, % is scaled to controls: 0 for no effect and ±100 for the full control effect.

SMILES	DT40 TDP1 no CPT	TDP1 cell CPT	HT1080 IDH1KD tx	HT1080-NT tox	IL1B secr inh
CC(C)(C)OC(=O)N(CCc1ccccc1)Cc1ccc(OCc2cccc(NC(=O)C3CC3)c2)cc1	4.6µM*	5.8µM*	0%	2%	u
O=C(N1CCN(c2ccccc2)CC1)C12CC3CC(CC(C3)C1)C2	u	-18%	-4%	-2%	6
CN(C)CCNCc1ccc(OC2CCCC2)cc1	u	u	-6%	-23%	0
CC(=O)c1c(C)[nH]c(C(=O)Nc2cccnc2)c1C	-1%	-2%	15%	1%	28
Cc1ccc2cc(CNC(C)(C)C)c(=O)[nH]c2c1	-10%	-3%	1%	0%	9
Cc1ccc(OCCCC(=O)N(C)CC(=O)Nc2ccccc2Br)cc1	-18%	-13%	-16%	-12%	-55*
CC(=O)c1ccc2c(c1)N(Cc1ccccc1)C(=O)C(C)S2 (centres undefined)	u	-26%	0%	u	-8
Cc1c(CCOC(=O)c2cccc([N+](=O)[O-])c2)sc[n+]1CC(=O)c1ccccc1	u	8.2µM*	-2%	-3%	-3
COc1ccc2cc(CCNC(=O)c3ccc4c(c3)OCO4)c(=O)[nH]c2c1	u	u	-5%	-7%	-11
O=c1[nH]c2ccccc2c(=O)c2ccccc12	-25%	-7%	-4%	-1%	-17
CC(=O)Nc1ccc(C(=O)OCC(=O)N(Cc2ccccc2)C(C)(C)C)cc1	-18%	-17%	4%	0%	-1
O=c1cc(N2CCCCC2)[nH]c(=O)n1C1CCCCC1	0%	-19%	-1%	-4%	7
C#CCn1cnc2c(oc3ccccc32)c1=O	-2%	1%	0%	1%	-4
Cc1onc(-c2ccccc2Cl)c1C(=O)Nc1cccc(-c2cn3cccnc3n2)c1	16µM*	u	-23%	-1%	0
Cc1ccc(OCC(COCc2ccccc2)NC(C)C)cc1 (centres undefined)	18µM*	u	-27%	-25%	u
Nc1c(C(=O)CSc2ncccn2)c(=O)[nH]c(=O)n1C1CC1	-5%	-11%	-3%	-4%	-3
CCC(=O)c1ccc2c(c1)N(CCCN1CCN(CCO)CC1)c1ccccc1S2	4.7µM*	3µM*	x	x	x
O=C(NCCCN1CCOCC1)c1ccc(Cl)cc1	-18%	12%	x	x	x
CC(=O)N1CCSc2ccc(S(=O)(=O)NCCc3ccc(Cl)cc3)cc21	u	16µM*	u	1%	9
CC1Cc2ccccc2N1S(=O)(=O)c1cccc(C(=O)N2CCN(c3ncccn3)CC2)c1 (centres undefined)	u	u	u	-29%	-66*
C[C@H](NC(=O)c1nc[nH]c1C(=O)NCCCCCNC(=O)OC(C)(C)C)C(=O)OC(C)(C)C	16µM*	18µM*	-19%	-13%	3
COC(=O)c1ccc(Nc2c([N+](=O)[O-])c(=O)oc3ccccc23)cc1	u	0%	-24%	-18%	-78*
C[C@H](NC(=O)c1[nH]cnc1C(=O)Nc1ccccc1F)c1ccccc1	16µM*	u	-7%	-14%	30
Cc1ccc(NS(=O)(=O)c2ccc(-c3csc(C)n3)s2)c(C)c1	16µM*	u	u	u	3
CCN(CC)c1ccc(-c2nc(-c3ccncc3)no2)cc1[N+](=O)[O-]	15µM*	13µM*	x	x	x
SMILES	DT40 TDP1 no CPT	TDP1 cell CPT	HT1080 IDH1KD tx	HT1080-NT tox	IL1B secr inh
CCCCn1c(=N)n(CCOc2ccccc2OC)c2ccccc21	4.1µM*	2.9µM*	x	x	x
Nc1c2c(=O)oc(-c3ccccc3)cc2nn1-c1ccccc1	u	26µM*	u	u	-99*
Cc1cccc(S(=O)(=O)NC(=O)C2(C)CCN2C(=O)Cc2cc(F)ccc2F)c1 (centres undefined)	-8%	-11%	u	5%	-22
NC(=O)c1c(NC(=O)c2cccs2)sc2c1CCCCCC2	u	u	-4%[9.24 µM]	u	-84*
O=C1C(Cc2ccccc2)Nc2ncnc(N3CCN(c4ccccc4)CC3)c2N1Cc1ccc(Br)cc1 (centres undefined)	u	u	-3%	-7%	u
CCN(C(=O)CSc1nnc(-c2cc(OC)c(OC)c(OC)c2)o1)c1ccccc1	5.8µM*	15µM*	x	x	x
COc1cc(/C=N/NC(N)=S)ccc1OCc1ccc(C)cc1	10µM*	5.2µM*	u	u	-19
CN1CCN(C(=O)c2ccc3c(c2)N(Cc2cccc(Cl)c2)C(=O)c2ccccc2S3=O)CC1 (centres undefined)	-13%	-4%	0%	3%	-3
Cc1cc(C(=O)NCC(C)(C)N2CCOCC2)c(C)o1	0%	2%	4%	12%	0
COc1cc(NC(=O)c2cc(Cl)ccc2Cl)ccc1-c1cc2ccccc2oc1=O	-28%	u	-26%	6%	-15
CN1CCN(S(=O)(=O)c2cccc(C(=O)Nc3cc(Cl)ccc3N3CCOCC3)c2)CC1	-29%	-11%	-9%	-3%	-19
Cc1cc2[nH]c(=O)c(=O)[nH]c2cc1S(=O)(=O)N1CCN(c2cccc(C(F)(F)F)c2)CC1	u	-9%	-20%	-1%	10
CS(=O)(=O)c1ccc2nc(NC(=O)c3ccc(NS(=O)(=O)c4ccc(F)c(F)c4)cc3)sc2c1	-30%	-15%	0%	0%	80
O=C(CCCc1ccccc1)Nc1ccnn1C1CCN(Cc2ccccc2)CC1	u	u	-24%	-14%	-12
Cc1cccc(C)c1-n1nnnc1C(C)(C)N1CCN(N=O)CC1	-11%	21%	5%	10%	15
CC1Cc2cc(S(=O)(=O)N3CCC(C(=O)Nc4ccccn4)CC3)ccc2N1C(=O)C1CCC1 (centres undefined)	21µM*	18µM*	-28%	u	u
Cc1cccc(N(CC(=O)Nc2ccc(Br)cc2)S(C)(=O)=O)c1C	21µM*	u	x	x	x
COc1ccc(CCn2c(=O)c3cccnc3n(CC(=O)Nc3cccc(C)c3)c2=O)cc1OC	-13%	-15%	x	x	x
CN(C(=O)c1ccc2ccccc2c1)c1ccccn1	u	0%	1%	-5%	-12
O=c1c(Cc2ccc(Cl)cc2)c(O)ccn1Cc1cccc(Cl)c1	u	-11%	-23%	-14%	33
